# From PubChem BioAssay AID488890 (Southern Research Specialized Biocontainment Screening …, 2010)
# Hit rate of the full screen: of about 320,000 compounds, about 1,300 (0.41%) were called active. About 3% were inconclusive and are not listed. The rule behind the calls is not given here. The list is a sample of the results. Potency and affinity values are given separately.
# Test: growth inhibition of non-replicating M. tuberculosis (AID 488890);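 note: plate controls were DMSO cells for no effect and high antibiotic wells for full effect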
# Conditions: Mycobacterium tuberculosis non-replicating, at 25 µM, stronger effect = higher value
row,Structure (SMILES),inhibition
1,CSc1nc2n(n1)C(C)C1=C(CCCC1=O)N2 (configuration not stated),-15.3%
2,CC(=O)Nc1ccc(NC(=O)c2ccc(S(=O)(=O)N(C)c3ccccc3)cc2)cc1,-4.01%
3,COc1ccc(C(=O)OCc2c(-c3ccccc3)ncc3ccccc23)cc1,14.9%
4,Cc1cccc(C(=O)NCCC(=O)Nc2ccc(C#N)cc2)c1,-25.3%
5,Cc1cccc2nc(CSc3ccccc3C(=O)O)cn12,24.4%
6,Cc1cc(C)cc(NC(=O)C2CCCN(c3ncccn3)C2)c1 (configuration not stated),0.57%
7,c1cc(-c2cc3cc4c(cc3cn2)OCO4)cs1,53.8%
8,O=S(=O)(c1cc(Cl)ccc1Cl)N1CCN(c2ccccn2)CC1,6.68%
9,O=S(=O)(CCN1CCN(c2ccccn2)CC1)c1ccc(F)cc1,3.07%
10,CC(=O)Cn1c2ccccc2n2nc(CCC(=O)O)c(=O)nc12,-25.9%
11,CC1CCN(C(=O)c2cc3ccccc3cc2O)CC1,62%
12,O=C(c1cc2ccccc2cc1O)N1CCCC1,5.6%
13,O=C(OCC(=O)N1CCN(C(=O)COC(=O)c2ccc(O)cc2O)CC1)c1ccc(O)cc1O,-2.13%
14,Cc1cccc(C(=O)OCC(=O)N2CCCCCC2)c1,12%
15,NC(=O)C1CCN(C(=O)COc2ccc(Nc3ccccc3)cc2)CC1,24.7%
16,CC1CCN(C(=O)COC(=O)c2cc3ccccc3oc2=O)CC1,11.8%
17,O=C(COc1ccc(Cl)cc1)OCC(=O)N1CCCCCC1,70.8%
18,O=C(OCC(=O)N1CCCC1)c1ccccc1O,71.7%
19,O=[N+]([O-])c1cccc(-c2csc(N/N=C/c3cccc(O)c3)n2)c1,4.67%
20,COc1ccc(C(OC(=O)c2ccco2)C(=O)NC2CCCC2)cc1 (configuration not stated),-11.4%
21,CCc1ccc(C(=O)NCc2cnn(C)c2)s1,6.54%
22,Cc1ccc(SCC(=O)O/N=C(\N)c2cccnc2)cc1,67.7%
23,O=C(/C=C/Nc1ccc(Oc2ccccc2Cl)cc1)c1ccco1,61.8%
24,Cc1cccc(-n2ccnc2SCC(=O)Nc2nccs2)c1,15.5%

row,Structure (SMILES),inhibition
1,O=C(NCc1nc2ccccc2[nH]1)c1ccc([N+](=O)[O-])cc1,4.71%
2,O=C(Cc1nc2ccccc2[nH]1)c1ccc([N+](=O)[O-])cc1,6.15%
3,Cc1cc(C(=O)CN2C(=O)C(=O)N(Cc3ccco3)C2=O)c(C)n1CCc1ccccc1,54.3%
4,Cc1ccnc(NC(=O)COc2ccc3oc4c(c3c2)CCCC4)c1,76.9%
5,Cc1cccc(NC(=O)COc2ccc3oc4c(c3c2)CCCC4)n1,75.9%
6,COc1ccc(CNC(=O)Nc2ccc([N+](=O)[O-])cc2)cc1,-6.85%
7,O=C(NCCCn1ccnc1)c1ccc(Cl)c(S(=O)(=O)N2CCOCC2)c1,2.9%
8,C/C(CC(=O)Nc1cccnc1)=N\NC(=O)C(=O)Nc1cccc(C)c1,6.84%
9,CCOCCn1ccc2c(OCC(=O)Nc3ccccc3F)cccc2c1=O,4.93%
10,Cc1ccc(OCCNC(=O)c2cccc(C)c2)cc1,49.8%
11,O=C(NCCOc1ccccc1)c1cc(C(=O)NCCOc2ccccc2)cc([N+](=O)[O-])c1,-6.28%
12,COc1cccc(OCCNC(=O)c2cccc(OC)c2)c1,7.64%
13,COc1cccc(OCCNC(=O)c2ccc(C)cc2)c1,37.6%
14,CCCN(C(=O)c1ccco1)c1nnc(-c2ccccc2C)s1,72.7%
15,COc1cc(C(=O)N[C@H](C(=O)NC2CCCCCC2)C(C)C)cc(OC)c1OC,2.31%
16,O=C(COC(=O)c1cc(Br)ccc1O)Nc1ccc2c(c1)OCCO2,76.5%
17,O=C(COC(=O)c1cc(Cl)ccc1O)Nc1ccc2c(c1)OCCO2,71.7%
18,Cc1ccc(C(=O)OCC(=O)Nc2ccc3c(c2)OCO3)c(O)c1,-15.4%
19,O=C(COC(=O)c1cccnc1Cl)c1ccc2c(c1)OCCO2,5.13%
20,CC1=C(C(=O)OCc2ccccc2)C(c2ccc([N+](=O)[O-])cc2)NC(=O)N1 (configuration not stated),8.66%
21,Cc1ccc(-n2cc3c(=O)n(C)c(=O)n(C)c3c2)cc1C,13.7%
22,COc1cc2[nH]c(=S)nc(NCc3cccs3)c2cc1OC,-37%
23,COC(=O)c1ccc(NC(=O)NS(=O)(=O)c2ccc(C)cc2)cc1,16.8%
24,CCOC(=O)c1ccc(S(=O)(=O)NNS(=O)(=O)c2ccc(C)cc2)cc1,3.23%

row,Structure (SMILES),inhibition
1,CCOC(=O)c1ccc(NC(=O)CCC(=O)OC)cc1,3.53%
2,CCOC(=O)CC(=O)Nc1ccc(C)cc1,60.5%
3,COC(=O)C(C)NC(=O)c1ccc(C(C)(C)C)cc1 (configuration not stated),-13.9%
4,Cc1oc(-c2ccccc2F)nc1CS(=O)(=O)CC(=O)NCCCc1ccccc1,-19.5%
5,Cc1ccc(C(C)NC(=O)c2ccco2)cc1 (configuration not stated),71.4%
6,CCC(=O)C1CCCN(C(=O)CCc2nnc(-c3ccc4c(c3)OCO4)o2)C1 (configuration not stated),-3.37%
7,Oc1ccccc1N=N/C(=N/Nc1ccccc1O)c1ccccc1,22.9%
8,O=C(O)c1ccccc1N=N/C(=N/Nc1cc(S(=O)(=O)O)ccc1O)c1ccccc1,-12.5%
9,CC(=O)OC(C(=O)NC1CCCCC1)c1ccncc1 (configuration not stated),-2.68%
10,CSC1=NSC2=NC(=O)/C(=C/c3coc4ccccc4c3=O)C(=N)N12,-10.1%
11,CSC1=NSC2=NC(=O)/C(=C\c3coc4ccccc4c3=O)C(=N)N12,-4.28%
12,CCOc1ccc(Nc2ccc(N3C(=O)CCC3=O)cc2[N+](=O)[O-])cc1,7.14%
13,Cc1sc(NC(=O)c2cccc(N3C(=O)CCC3=O)c2)nc1-c1ccccc1,-5.52%
14,CCN(CC)S(=O)(=O)c1cccc(-c2nnc(SCC(=O)NC)n2N)c1,-7.59%
15,Cc1ccc(NC(=O)COC(=O)CCC(=O)c2cccs2)cc1,69%
16,COc1ccc(NC(=O)CCC(=O)c2cccs2)c(OC)c1,-6.26%
17,COc1ccc(NC(=O)CCC(=O)c2cccs2)cc1Cl,1.43%
18,COc1cc(NC(=O)C/C(C)=N/NC(=O)c2cccc(O)c2)c(OC)cc1Cl,45.4%
19,Cc1ccc(N/C=C/C(=O)c2cccs2)cc1C,35.6%
20,Cc1ccc(NC(=O)COC(=O)CCC(=O)c2cccs2)cc1C,59.8%
21,COc1cc(NC(=O)C/C(C)=N/NC(=O)c2ccccn2)c(OC)cc1Cl,69.5%
22,Cc1ccc(NC(=O)CCC(=O)c2cccs2)cc1,8.3%
23,O=C(CSc1n[nH]c(-c2ccc(S(=O)(=O)NC3CCCCC3)cc2)n1)N1CCCC1,12.1%
24,O=C(CCc1nc2ccccc2c(=O)[nH]1)NCCN1C(=O)S/C(=C\c2ccccc2Cl)C1=O,7.97%
